# Assay results from publication PMC8384837, “Expanding the binding specificity for RNA recognition by a PUF domain”.
# Where a chain is given by its changes, count along the chain named.
# Key:
# Assay in all cases: yeast three-hybrid, YBZ-1, SC-Leu-His + 0.5 mM 3-AT, 4 days
# Settings in all cases: tags: N-Gal4 AD-HA kept; label: inside an RPR1-promoter hybrid RNA with tandem MS2 sites; ssRNA
# PUM1 PUF domain R6-CWS = target: T1, PUM1 PUF domain R6-CWS (Homo sapiens, UniProt Q14671 828-1176, N1043C;Y1044W;Q1047S)
# T1 sequence: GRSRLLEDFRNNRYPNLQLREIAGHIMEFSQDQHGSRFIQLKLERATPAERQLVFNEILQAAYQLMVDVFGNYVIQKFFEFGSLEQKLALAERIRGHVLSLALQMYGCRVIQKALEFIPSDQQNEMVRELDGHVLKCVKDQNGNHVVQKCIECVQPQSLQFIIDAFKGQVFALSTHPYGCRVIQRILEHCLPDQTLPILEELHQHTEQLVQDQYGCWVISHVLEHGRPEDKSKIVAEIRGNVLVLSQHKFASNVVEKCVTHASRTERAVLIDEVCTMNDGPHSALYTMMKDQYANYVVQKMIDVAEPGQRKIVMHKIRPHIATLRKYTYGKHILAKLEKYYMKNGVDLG
# How it was run: (§1)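 The interaction score is the logarithmic change in variant frequency from input to selection. It uses log2, with a pseudocount of 1 for absent variants, and frequencies came from PCR-amplified, Illumina-sequenced repeat regions. The libraries were Pumilio-1 PUF domains randomized at the three base-contacting residues per repeat, co-expressed with matching RNA elements in strain YBZ-1 (LexA–MS2 coat fusion, HIS3 reporter). Plating lasted four days on SC-Leu (input) or SC-Leu-His + 0.5 mM 3-AT (selection).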
# PUM1 PUF domain R6-VFY = target: T2, PUM1 PUF domain R6-VFY (Homo sapiens, UniProt Q14671 828-1176, N1043V;Y1044F;Q1047Y)
# T2 sequence: T1 sequence with C216V, W217F, S220Y
# How it was run: as §1
# PUM1 PUF domain R5-SQG = PUM1 PUF domain R5-SQG (Homo sapiens, UniProt Q14671 828-1176, C1007S;R1008Q;Q1011G)
# How it was run: as §1
# PUM1 PUF domain R5-AGD = PUM1 PUF domain R5-AGD (Homo sapiens, UniProt Q14671 828-1176, C1007A;R1008G;Q1011D)
# How it was run: as §1
# PUM1 PUF domain R5-GKE = PUM1 PUF domain R5-GKE (Homo sapiens, UniProt Q14671 828-1176, C1007G;R1008K;Q1011E)
# How it was run: as §1
# PUM1 PUF domain R5-SMG = PUM1 PUF domain R5-SMG (Homo sapiens, UniProt Q14671 828-1176, C1007S;R1008M;Q1011G)
# How it was run: as §1
# PUM1 PUF domain R7-RGK = PUM1 PUF domain R7-RGK (Homo sapiens, UniProt Q14671 828-1176, S1079R;N1080G;E1083K)
# How it was run: as §1
# PUM1 PUF domain R7-KPI = PUM1 PUF domain R7-KPI (Homo sapiens, UniProt Q14671 828-1176, S1079K;N1080P;E1083I)
# How it was run: as §1
# PUM1 PUF domain R7-LFG = PUM1 PUF domain R7-LFG (Homo sapiens, UniProt Q14671 828-1176, S1079L;N1080F;E1083G)
# How it was run: as §1
# PUM1 PUF domain R8-RYP = PUM1 PUF domain R8-RYP (Homo sapiens, UniProt Q14671 828-1176, N1122R;Q1126P)
# How it was run: as §1
# PUM1 PUF domain R4-DWC = PUM1 PUF domain R4-DWC (Homo sapiens, UniProt Q14671 828-1176, N971D;H972W;Q975C)
# How it was run: as §1
# PUM1 PUF domain R5-AYF = PUM1 PUF domain R5-AYF (Homo sapiens, UniProt Q14671 828-1176, C1007A;R1008Y;Q1011F)
# How it was run: as §1
# PUM1 PUF domain R5-GSR = PUM1 PUF domain R5-GSR (Homo sapiens, UniProt Q14671 828-1176, C1007G;R1008S;Q1011R)
# How it was run: as §1
# PUM1 PUF domain R6-IYK = target: T3, PUM1 PUF domain R6-IYK (Homo sapiens, UniProt Q14671 828-1176, N1043I;Q1047K)
# T3 sequence: T1 sequence with C216I, W217Y, S220K
# How it was run: as §1
# PUM1 PUF domain R4-PFY = PUM1 PUF domain R4-PFY (Homo sapiens, UniProt Q14671 828-1176, N971P;H972F;Q975Y)
# How it was run: as §1
# PUM1 PUF domain R5-ERF = PUM1 PUF domain R5-ERF (Homo sapiens, UniProt Q14671 828-1176, C1007E;Q1011F)
# How it was run: as §1
# PUM1 PUF domain R6-GFK = target: T4, PUM1 PUF domain R6-GFK (Homo sapiens, UniProt Q14671 828-1176, N1043G;Y1044F;Q1047K)
# T4 sequence: T1 sequence with C216G, W217F, S220K
# How it was run: as §1
# PUM1 PUF domain R4-WSY = PUM1 PUF domain R4-WSY (Homo sapiens, UniProt Q14671 828-1176, N971W;H972S;Q975Y)
# How it was run: as §1
# PUM1 PUF domain R5-KRG = PUM1 PUF domain R5-KRG (Homo sapiens, UniProt Q14671 828-1176, C1007K;Q1011G)
# How it was run: as §1
# PUM1 PUF domain R3-TIE = PUM1 PUF domain R3-TIE (Homo sapiens, UniProt Q14671 828-1176, C935T;R936I;Q939E)
# How it was run: as §1
sequence,measurement,setting,value
GGCUAGAACUAGUGGAUCCCCCGGCGCCCGGCGGCUCGAGCCCGGGUAAGUGAAAAUAGUCUGCAUGCCGCCGGGCGCCAUGCCUGCAGGUCGACUCUAGAAAACAUG,binding signal,PUM1 PUF domain R6-CWS,5.26 log2 enrichment (interaction score)
same,binding signal,PUM1 PUF domain R6-VFY,6.28 log2 enrichment (interaction score)
GGCUAGAACUAGUGGAUCCCCCGGCGCCCGGCGGCUCGAGCCCGGGUAAGUGUGAAUAGUCUGCAUGCCGCCGGGCGCCAUGCCUGCAGGUCGACUCUAGAAAACAUG,binding signal,PUM1 PUF domain R5-SQG,3.41 log2 enrichment (interaction score)
same,binding signal,PUM1 PUF domain R5-AGD,3.87 log2 enrichment (interaction score)
same,binding signal,PUM1 PUF domain R5-GKE,4.81 log2 enrichment (interaction score)
same,binding signal,PUM1 PUF domain R5-SMG,2.11 log2 enrichment (interaction score)
GGCUAGAACUAGUGGAUCCCCCGGCGCCCGGCGGCUCGAGCCCGGGUAAGUCUAAAUAGUCUGCAUGCCGCCGGGCGCCAUGCCUGCAGGUCGACUCUAGAAAACAUG,binding signal,PUM1 PUF domain R7-RGK,5.3 log2 enrichment (interaction score)
same,binding signal,PUM1 PUF domain R7-KPI,3.61 log2 enrichment (interaction score)
same,binding signal,PUM1 PUF domain R7-LFG,3.01 log2 enrichment (interaction score)
GGCUAGAACUAGUGGAUCCCCCGGCGCCCGGCGGCUCGAGCCCGGGUAAGCGUAAAUAGUCUGCAUGCCGCCGGGCGCCAUGCCUGCAGGUCGACUCUAGAAAACAUG,binding signal,PUM1 PUF domain R8-RYP,6.03 log2 enrichment (interaction score)
GGCUAGAACUAGUGGAUCCCCCGGCGCCCGGCGGCUCGAGCCCGGGUAAGUGUACAUAGUCUGCAUGCCGCCGGGCGCCAUGCCUGCAGGUCGACUCUAGAAAACAUG,binding signal,PUM1 PUF domain R4-DWC,2.72 log2 enrichment (interaction score)
GGCUAGAACUAGUGGAUCCCCCGGCGCCCGGCGGCUCGAGCCCGGGUAAGUGUAAAUAGUCUGCAUGCCGCCGGGCGCCAUGCCUGCAGGUCGACUCUAGAAAACAUG,binding signal,PUM1 PUF domain R5-AYF,3.62 log2 enrichment (interaction score)
same,binding signal,PUM1 PUF domain R8-RYP,4.32 log2 enrichment (interaction score)
same,binding signal,PUM1 PUF domain R5-GSR,1.75 log2 enrichment (interaction score)
same,binding signal,PUM1 PUF domain R6-IYK,2.06 log2 enrichment (interaction score)
same,binding signal,PUM1 PUF domain R4-PFY,5.35 log2 enrichment (interaction score)
same,binding signal,PUM1 PUF domain R5-ERF,2.71 log2 enrichment (interaction score)
same,binding signal,PUM1 PUF domain R6-GFK,2.55 log2 enrichment (interaction score)
same,binding signal,PUM1 PUF domain R5-AGD,1.82 log2 enrichment (interaction score)
same,binding signal,PUM1 PUF domain R4-WSY,2.29 log2 enrichment (interaction score)
same,binding signal,PUM1 PUF domain R5-KRG,1.97 log2 enrichment (interaction score)
same,binding signal,PUM1 PUF domain R4-DWC,2.81 log2 enrichment (interaction score)
same,binding signal,PUM1 PUF domain R6-CWS,3.77 log2 enrichment (interaction score)
GGCUAGAACUAGUGGAUCCCCCGGCGCCCGGCGGCUCGAGCCCGGGUAAGUGUAUAUAGUCUGCAUGCCGCCGGGCGCCAUGCCUGCAGGUCGACUCUAGAAAACAUG,binding signal,PUM1 PUF domain R4-PFY,3.71 log2 enrichment (interaction score)
same,binding signal,PUM1 PUF domain R4-WSY,3.41 log2 enrichment (interaction score)
same,binding signal,PUM1 PUF domain R4-DWC,2.64 log2 enrichment (interaction score)
GGCUAGAACUAGUGGAUCCCCCGGCGCCCGGCGGCUCGAGCCCGGGUAAGUGUCAAUAGUCUGCAUGCCGCCGGGCGCCAUGCCUGCAGGUCGACUCUAGAAAACAUG,binding signal,PUM1 PUF domain R5-GSR,5.07 log2 enrichment (interaction score)
same,binding signal,PUM1 PUF domain R5-ERF,3.35 log2 enrichment (interaction score)
same,binding signal,PUM1 PUF domain R5-KRG,3.68 log2 enrichment (interaction score)
same,binding signal,PUM1 PUF domain R5-GKE,1.37 log2 enrichment (interaction score)
GGCUAGAACUAGUGGAUCCCCCGGCGCCCGGCGGCUCGAGCCCGGGUAAGUGUUAAUAGUCUGCAUGCCGCCGGGCGCCAUGCCUGCAGGUCGACUCUAGAAAACAUG,binding signal,PUM1 PUF domain R5-SQG,0.27 log2 enrichment (interaction score)
same,binding signal,PUM1 PUF domain R5-GSR,3.01 log2 enrichment (interaction score)
same,binding signal,PUM1 PUF domain R5-ERF,3.92 log2 enrichment (interaction score)
same,binding signal,PUM1 PUF domain R5-KRG,4.3 log2 enrichment (interaction score)
same,binding signal,PUM1 PUF domain R5-GKE,2.85 log2 enrichment (interaction score)
same,binding signal,PUM1 PUF domain R5-SMG,0.67 log2 enrichment (interaction score)
GGCUAGAACUAGUGGAUCCCCCGGCGCCCGGCGGCUCGAGCCCGGGUAAGUGUAAGUAGUCUGCAUGCCGCCGGGCGCCAUGCCUGCAGGUCGACUCUAGAAAACAUG,binding signal,PUM1 PUF domain R3-TIE,4.39 log2 enrichment (interaction score)
GGCUAGAACUAGUGGAUCCCCCGGCGCCCGGCGGCUCGAGCCCGGGUAAGUUUAAAUAGUCUGCAUGCCGCCGGGCGCCAUGCCUGCAGGUCGACUCUAGAAAACAUG,binding signal,PUM1 PUF domain R7-RGK,6.69 log2 enrichment (interaction score)
same,binding signal,PUM1 PUF domain R7-LFG,4.82 log2 enrichment (interaction score)
